This is a sample that favours compounds with a hit; in the whole collection about 1.9% have one here.
USP2a block: blocks human ubiquitin-specific protease USP2a. O75604. USP2 core, Ub-CHOP2 coupled fluorogenic reporter, 485/531. Potency, µM (titrated, usually from 38.3 µM), without a hit: top-dose activity change, negative = inhibition, actives largely listed as inhibitors. 330,000 tested, 0.01% active;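 note: potency is the fitted concentration of half-maximal effect; plate controls were DMSO wells for no effect and full inhibition by NEM control for full effect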
Target sequence (O75604 whole entry, looked up): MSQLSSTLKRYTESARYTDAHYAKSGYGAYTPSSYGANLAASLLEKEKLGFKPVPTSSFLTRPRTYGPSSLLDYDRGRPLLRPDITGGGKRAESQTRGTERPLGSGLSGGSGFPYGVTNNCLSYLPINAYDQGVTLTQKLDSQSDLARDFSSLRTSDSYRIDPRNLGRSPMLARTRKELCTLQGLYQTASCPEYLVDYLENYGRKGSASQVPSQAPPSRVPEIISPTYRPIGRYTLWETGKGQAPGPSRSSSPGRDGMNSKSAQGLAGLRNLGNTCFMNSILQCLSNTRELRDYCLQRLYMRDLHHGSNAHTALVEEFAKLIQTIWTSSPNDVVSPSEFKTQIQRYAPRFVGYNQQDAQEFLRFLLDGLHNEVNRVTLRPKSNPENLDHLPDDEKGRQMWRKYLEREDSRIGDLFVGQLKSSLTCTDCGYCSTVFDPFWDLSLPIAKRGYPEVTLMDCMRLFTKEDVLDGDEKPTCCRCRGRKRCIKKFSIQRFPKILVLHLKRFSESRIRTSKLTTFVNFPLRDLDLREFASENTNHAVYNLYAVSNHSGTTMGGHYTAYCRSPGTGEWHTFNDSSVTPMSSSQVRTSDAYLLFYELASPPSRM
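Deubiquitinase activity read as fluorescence (485/531 nm) after Ub-CHOP2 cleavage activates the enterokinase reporter on its substrate; USP2 core 10nM, Ub-CHOP2 and substrate 25nM each, 30min compound preincubation then 60min RT; data normalized to NEM, curves fitted.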
IL2 activator: IL-2 activation; IL-2 activation reporter assay, cell-based qHTS; stimulated with anti-CD3/CD4/CD28 beads; in transgenic mouse T cells; activation, % (series mostly up to about 46 µM); 360,000 tested, 0.065% active; AID 652025; in the data active = activation above about 50%; inconclusive = mostly about 30% to 49%; note: 0% is about no effect
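Using fluorescent plate cytometry, EGFP and DsRed are detected in transgenic mouse T cells stimulated 18 h at 37 degrees C with antibody-coated beads after 60 min compound pretreatment.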
PKM2 act: increases activity of human pyruvate kinase M2 | purified PKM2, Kinase-Glo ATP luminescence, activation; response scale: 0% is enzyme alone, no compound | 260,000 tested, 0.34% active | Potency, µM (series often up to 57.5 µM), for the others: top-dose activation, most hits filed as activators; note: potency is the fitted concentration of half-maximal effect; % is set by controls: 0 for no effect and ±100 for the full control effect; nearly all actives have a fitted effect of over 55% in size
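Purified hPK-M2 (>95%) run at intermediate activity with 0.1 mM ADP and 0.5 mM PEP in 50 mM imidazole pH 7.2, KCl, MgCl2; 1 h room temperature. ATP formed read by Kinase-Glo luminescence; normalized to uninhibited and no-enzyme controls.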
ClpP mod: qHTS Assay for Activators of ClpP; ATP-dependent Clp protease proteolytic subunit (Bacillus subtilis (strain 168)), P80244; purified B. subtilis ClpP, FRET peptide cleavage, 20 min; Potency, µM (top dose mostly 57.5 µM), for the others: at the top dose activity change, negative = active; 340,000 tested, 1.9% active; active = well fitted falling curve with a large enough effect; inconclusive = small, poorly fitted or top-dose-only effect; inactive = no such curve, though single readings can be large or run the other way; note: potency is the fitted concentration of half-maximal effect; the source files actives as falling curves though it sought activators and does not explain the sign; nearly all actives have a fitted effect of over 65% in size
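Buffer: 100 mM Tris/HCl pH8, 100 mM KCl, 0.05% low protease BSA, 2.5% glycerol, 0.01% Tween-20. ClpP 10 microg/mL final; 20 min RT; delta FRET normalized to ADEP and DMSO controls.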
Pin1 inh: human Pin1 inhibition | Potency, µM (titrated, usually from 115 µM), without a hit: at the top dose activity, negative = inhibition, hits mostly inhibitors | 390,000 tested, 0.009% active | Q13526 | Pin1 FP peptide displacement, HiFluor488, 10 min; active = well fitted inhibition curve with a large enough effect in the polarisation, with a control signal flat, not every such curve was filed as active; inconclusive = small, poorly fitted or top-dose-only effect, or effect the other way, or a change in a side signal; inactive = no such curve, though single readings can be large or run the other way; the % refers to the polarisation; note: potency is the fitted concentration of half-maximal effect; % is set by controls: 0 for no effect and ±100 for the full control effect
a7 integrin act: integrin-mediated muscular dystrophy alleviation activation | alpha7betagal myoblasts, beta-gal FDG fluorescence, 48 h | Potency, µM (top dose mostly 38.3 µM), for the others: at the highest dose activation, hits mostly activators | 350,000 tested, 0.064% active;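 note: potency is the fitted concentration of half-maximal effect; 100% = response of the positive control SU9516; nearly all actives have a fitted effect of over 60% in size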
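Alpha7betagal+/- myoblasts (passage 13) were plated 16-24 hr, then exposed to compounds (1:260 dilution of DMSO stock) for 48 hours at 37C. After MPER lysis, β-galactosidase reporter activity was read as FDG fluorescence (ex 480/em 540) after 30 minutes.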
Numbers without * were called inactive; ? = inconclusive; / = no result shown; [ ] = dose if it differs, or a comment. Unless noted, calls come from the whole dose curve; as a rule, active = well fitted curve in the direction sought with a large enough effect; inconclusive = small, poorly fitted or top-dose-only effect, or another doubt; inactive = no such curve, though single readings can be large; an effect the other way counts as inactive or inconclusive.

SMILES	USP2a block	IL2 activator	PKM2 act	ClpP mod	Pin1 inh	a7 integrin act
c1ncc2snnc2n1	/	/	/	-2%	/	/
Cc1cc(C)nc(-n2nc(C)cc2NC(=O)COC(=O)CCC(=O)c2cccs2)n1	1%	0	2%	28µM*	?	-15%
N#Cc1c(N2CCOCC2)nc(-c2ccco2)c2c1CCCC2	3%	0	12%	35µM*	2%	-19%
O=C(Nc1ncnc2nc[nH]c12)c1ccccc1	/	/	/	1%	-5%	/
O=C(C1=NN(c2ccccc2)C2C(=O)N(c3cccc(Cl)c3)C(=O)C12)c1ccccc1 (stereo not given)	5%	-2	-4%	18µM*	?	-50%
Cc1ccc(NS(=O)(=O)c2c(C)nc3sccn3c2=O)cc1	0%	-2	10µM*	-4%	13%	23%
CCc1ccc(S(=O)(=O)c2nnn3c2nc(N2CCCC2)c2sccc23)cc1	/	/	/	?	0%	/
CC(=O)OCC(NC(=O)C(COCc1ccccc1)NC(=O)OC(C)(C)C)C1OC(n2cc(F)c(=O)[nH]c2=O)C(OC(C)=O)C1OC(C)=O (stereo not given)	/	/	/	/	-11%	/
COc1ccccc1C(=O)NCC(=O)N=Nc1c(O)n(C(C)C)c2ccccc12	-1%	2	1%[0.46 µM]	0%	5%	11µM*
CC(C)Oc1cccc(-c2ccnc(N3CCC(C(N)=O)CC3)n2)c1	/	/	/	/	-1%	/
O=S(=O)(c1ccccc1)N1CCN(C(=S)Nc2ccc(F)cc2)CC1	3%	0	7%	20µM*	2%	-5%
c1ccc(-c2noc(-c3cccc4ccccc34)n2)nc1	0%	-2	-19%	40µM*	0%	1%
COc1ccc(C(=O)O)cc1COc1ccc(NC(C)=O)cc1	/	/	/	/	0%	/
Cc1ccccc1CNC(=O)c1ccccc1C	6%	0	-2%	-1%	1%	25%
O=C(NNC1=C(C(=O)C(F)(F)F)CCC1)c1ccccc1O	-2%	1	3%	-16%	-1%	-11%
Cc1ccccc1Cn1c2ccccc2c2cnn(CC(=O)NCCCc3ccccc3)c(=O)c21	/	/	/	-17%	12%	/
COCCn1c(-c2ccc(-c3ccccc3Cl)o2)nc2c1c(=O)[nH]c(=O)n2CC(C)C	1%	2	28µM*	4µM*	?	-12%
CC1CCN(c2ncnc3c2c(-c2ccccc2)cn3-c2ccc(Br)cc2)CC1	/	/	/	-3%	0%	/
CC(=O)Oc1ccc2cc(-c3nc4c(s3)CCc3ccccc3-4)c(=O)oc2c1	/	/	/	1%	?	/
FC(F)(F)COc1ccc(-c2nnc(SCc3ccccc3)o2)cn1	0%	0	-6%	18µM*	-4%	9%
COc1cc2c(NC3CCN(C)CC3)nc(N3CCCN(C)CC3)nc2cc1OCCCCCCN(C)C	/	/	/	4%	/	/
CCN(CC)C(=O)Oc1ccc(Br)cc1C(=O)Nc1ccc(F)cc1F	2%	1	-5%	32µM*	-10%	-19%
Cn1c(SCC(=O)NCc2ccco2)nnc1-c1ccc(NC(=O)c2ccccc2)cc1	/	/	/	-3%	/	/
CCc1ccc(C(=O)Nc2cccc(-c3nc4cc(C(C)C)ccc4o3)c2)cc1	/	/	/	25µM*	12%	/
Cc1cn(C2CC3OCC(NC(=O)C4CCCN4C(=O)OC(C)(C)C)C3O2)c(=O)[nH]c1=O (stereo not given)	/	/	/	/	0%	/
Cc1ccn2c(NC(=O)C(C)(C)Oc3ccc(Cl)cc3)c(-c3cccs3)nc2c1	0%	1	7%	32µM*	18%	2%
CC1(C)Cc2c(cnn2-c2ccc(F)cc2)C(NC(=O)CCN2CCCCO2)C1 (stereo not given)	1%	0	0%	25µM*	-1%	5%
CCc1sc(-c2cc3cccc(OC)c3oc2=O)nc1-c1cc(C)ccc1C	/	/	/	4%	-3%	/

Compound activity from PubChem BioAssay.
